Test [1] concerns the target Bile acid receptor (Homo sapiens) (UniProt Q96RI1). The test is described as follows: ATG_IR1_CIS: Attagene CIS-FACTORIAL HepG2 Assay for human Nuclear Receptor Subfamily 1 Group H Member 4 (NR1H4), IR1 submotif (AID 2282946). As to conditions: IR1 reporter transcription, actives raise or lower the signal. The procedure, abridged: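 Fluorescence of capillary-separated, HpaI-digested RT-PCR reporter products gave IR1-element mRNA induction in HepG2 cells 24 h after dosing. Endogenous transcription factors drove the cis-regulated reporters; activity was fitted bidirectionally against DMSO.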

Test [2] can be described thus: ATG_GRE_CIS: Attagene CIS-FACTORIAL HepG2 Assay for human Glucocorticoid Response Elements (GRE) (AID 2282947). As to conditions: HepG2 GRE cis-reporter, Attagene multiplex mRNA; actives raise or lower the signal. The procedure, abridged:
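Read-out: fluorescent reporter-transcript fragments separated by capillary electrophoresis after RT-PCR. Transiently transfected HepG2 cells carrying cis-element-driven reporter units were dosed for 24 h; gain or loss of signal fitted against DMSO control.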

Test [3] can be described thus: ATG_ISRE_CIS: Attagene CIS-FACTORIAL HepG2 Assay for human Interferon Regulatory Factor 1 (IRF1) binding to an Interferon-Stimulated Response Element (ISRE) (AID 2282948). As to conditions: HepG2 ISRE cis-reporter (Attagene), mRNA transcription readout; actives raise or lower the signal. The procedure, abridged: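 Uses HepG2 liver cells transfected with cis-regulated reporters and measures mRNA 24 h post-dosing through RT-PCR, primer-extension labelling and capillary electrophoresis, with DMSO as negative control.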

Test [4] is described as follows: ATG_M_32_CIS: Attagene CIS-FACTORIAL HepG2 Assay for M32 Transcription Factor (Internal Marker) (AID 2282949).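 Further: background control marker of the multiplexed CIS panel rather than a real target.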 As to conditions: HepG2 Attagene cis-factorial M32 reporter, mRNA; actives raise or lower the signal. A digest of the protocol: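 Using DMSO as baseline, bidirectional curve fits were applied to reporter mRNA signals. These came from transiently transfected HepG2 cells exposed for 24 h, with RNA analysed by RT-PCR, FAM primer extension, HpaI digestion and CE.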

Test [5] is described as follows: ATG_M_06_CIS: Attagene CIS-FACTORIAL HepG2 Assay for M06 Transcription Factor (Internal Marker) (AID 2282950). As to conditions: HepG2 Attagene CIS-FACTORIAL M06 internal marker reporter; actives raise or lower the signal. A digest of the protocol: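 Read-out is fluorescence of labelled reporter cDNA fragments resolved by capillary electrophoresis after RT-PCR. Cells: HepG2 carrying transfected cis-promoter reporter units, treated 24 h. Gain or loss of signal fitted relative to DMSO.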

The target in test [6] is Hypoxia-inducible factor 1-alpha (Homo sapiens) (UniProt Q16665). Description: ATG_HIF1a_CIS: Attagene CIS-FACTORIAL HepG2 Assay for human Hypoxia Inducible Factor 1 (HIF1A) (AID 2282951). As to conditions: HepG2 Attagene cis-factorial HIF1a reporter transcription; actives raise or lower the signal. The procedure, abridged:
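Dosed 24 h, transfected HepG2 cells yielded total RNA whose reporter transcripts were RT-PCR-amplified and sized by capillary electrophoresis using fluorescent labelling; DMSO defined baseline, with gain and loss of signal both fitted.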

Test [7] addresses Hepatocyte nuclear factor 6 (Homo sapiens) (UniProt Q9UBC0). Description: ATG_HNF6_CIS: Attagene CIS-FACTORIAL HepG2 Assay for human Hepatocyte Nuclear Factor 6 (HNF6) (AID 2282952). The settings on record: HepG2 Attagene cis-factorial HNF6 reporter transcription; actives raise or lower the signal. A digest of the protocol: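 Endogenous transcription factor activity in human HepG2 liver cells was captured through cis-regulated reporter constructs. After 24 h treatment, reporter mRNA was measured by RT-PCR with capillary electrophoresis, and activity was fitted in both directions relative to DMSO.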

The nature of test [8]: ATG_MRE_CIS: Attagene CIS-FACTORIAL HepG2 Assay for human Metal Responsive Element (MRE) (AID 2282954). As to conditions: HepG2 MRE cis-reporter transcription, Attagene multiplex; actives raise or lower the signal. The procedure, abridged: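 RT-PCR/capillary electrophoresis readout of reporter mRNA, 24 h post-dosing, in HepG2 cells transfected with multiplexed cis-regulated reporter constructs. Gain or loss of signal fitted bidirectionally against DMSO baseline.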

Test [9] can be described thus: ATG_PBREM_CIS: Attagene CIS-FACTORIAL HepG2 Assay for human Phenobarbital-responsive Enhancer Module (PBREM) (AID 2282955). As to conditions: HepG2 PBREM cis-reporter, Attagene multiplexed transcription; actives raise or lower the signal. A digest of the protocol:
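Transfected liver-derived HepG2 cells exposed 24 h; PBREM reporter transcript quantified via RT-PCR and capillary electrophoresis, with activity in either direction referenced to DMSO.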

Test [10] concerns the target Paired box protein Pax-6 (Homo sapiens) (UniProt P26367). The test is described as follows: ATG_Pax6_CIS: Attagene CIS-FACTORIAL HepG2 Assay for human Paired Box 6 (PAX6) (AID 2282956). The settings on record: HepG2 CIS-FACTORIAL PAX6 reporter transcription, RNA readout; actives raise or lower the signal. The procedure, abridged:
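DMSO-referenced bidirectional fits of reporter mRNA fluorescence; HepG2 with transient cis-promoter MRTUs, 24 h post-dose, RT-PCR plus capillary electrophoresis detection.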

Test [11] is described as follows: ATG_PXRE_CIS: Attagene CIS-FACTORIAL HepG2 Assay for human Pregnane X Receptor Element (PXRE) (AID 2282957). The settings on record: HepG2 Attagene CIS-FACTORIAL PXRE reporter, mRNA; actives raise or lower the signal. A digest of the protocol: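 Endogenous transcription factor activity in HepG2 was gauged through induction of reporter mRNA driven by a cis-regulating promoter element, sampled 24 h post-treatment. Activity was fitted in both directions against DMSO negative control.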

Test [12] can be described thus: ATG_PPRE_CIS: Attagene CIS-FACTORIAL HepG2 Assay for human Peroxisome Proliferator-activated Response Element (PPRE) (AID 2282958). The settings on record: HepG2 PPRE cis-element reporter, Attagene transcription factor profiling; actives raise or lower the signal. A digest of the protocol: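 Measured endpoint: PPRE-controlled reporter mRNA, detected by RT-PCR and capillary electrophoresis fluorescence, from transiently transfected HepG2 cells 24 h after dosing. Curves fitted in both directions using DMSO baseline.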

Test [13] is described as follows: ATG_Sox_CIS: Attagene CIS-FACTORIAL HepG2 Assay for human SRY-box transcription factor (SOX) (AID 2282960). The settings on record: HepG2 Attagene cis-factorial SOX reporter, mRNA; actives raise or lower the signal. The procedure, abridged: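 Gain- or loss-of-signal endpoint, fitted bidirectionally with DMSO as negative control. Based on reporter mRNA from transfected HepG2 cells harvested 24 h post-treatment and quantified via RT-PCR and capillary electrophoresis.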

Test [14] in a line: ATG_SREBP_CIS: Attagene CIS-FACTORIAL HepG2 Assay for human Sterol Regulatory Element Binding (SREBP) (AID 2282962). As to conditions: HepG2 Attagene cis-factorial SREBP reporter, mRNA; actives raise or lower the signal. The procedure, abridged: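 In this cis-format assay, HepG2 liver cells express reporters controlled by promoter elements responsive to native transcription factors. Exposure lasts 24 h; reporter mRNA fluorescence from capillary electrophoresis gives the signal, fitted bidirectionally against DMSO.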

Test [15] deals with Signal transducer and activator of transcription 3 (Homo sapiens) (UniProt P40763). The test is described as follows: ATG_STAT3_CIS: Attagene CIS-FACTORIAL HepG2 Assay for human Signal Transducer and Activator of Transcription 3 (STAT3) (AID 2282963). As to conditions: HepG2, Attagene cis-factorial STAT3 reporter transcription; actives raise or lower the signal. A digest of the protocol:
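Readout: fluorescent reporter mRNA fragments resolved by capillary electrophoresis. Setup: HepG2 transfected with MRTUs reporting endogenous transcription-factor activity, dosed 24 h. Gain or loss of signal fitted bidirectionally against DMSO control.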

The nature of test [16]: ATG_TA_CIS: Attagene CIS-FACTORIAL HepG2 Assay for human TA Basal Promoter (AID 2282964). The settings on record: HepG2 Attagene CIS-factorial TA basal promoter reporter; actives raise or lower the signal. The procedure, abridged: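 Read-out: fluorescent reporter-transcript fragments resolved by capillary electrophoresis after RT-PCR and HpaI digestion. Source: HepG2 cells carrying transiently transfected multi-reporter cis constructs, treated 24 h. Endpoint fitted bidirectionally relative to DMSO.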

The nature of test [17]: ATG_TCF_b_cat_CIS: Attagene CIS-FACTORIAL HepG2 Assay for human T-Cell-Factor with beta-catenin (TCF/b-cat) (AID 2282965). The settings on record: HepG2 TCF/beta-catenin cis-reporter transcription, actives raise or lower the signal. A digest of the protocol: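 HepG2, transient MRTU transfection, cis-element-driven reporters (endogenous TFs). 24 h compound exposure. Readout: reporter mRNA by RT-PCR + 6-FAM primer extension, HpaI digest, capillary electrophoresis. Gain/loss fit vs DMSO baseline.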

For test [18], the target named is Heat shock factor protein 1 (Homo sapiens) (UniProt Q00613). The test is described as follows: ATG_HSE_CIS: Attagene CIS-FACTORIAL HepG2 Assay for human Heat Shock Transcription Factor 1 (HSE) (AID 2282953). The settings on record: HepG2 HSE cis-reporter, Attagene RNA transcription; actives raise or lower the signal. The procedure, abridged:
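HepG2, transient MRTU transfection, cis-promoter reporters (endogenous TF activity). 24 h compound. RNA → oligo(dT) RT → PCR → 6-FAM primer extension → HpaI cut → CE. Bidirectional fit vs DMSO.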

Test [19] has as its target Transcription factor Sp1 (Homo sapiens) (UniProt P08047). The test is described as follows: ATG_Sp1_CIS: Attagene CIS-FACTORIAL HepG2 Assay for human Specificity Protein 1 (Sp1) (AID 2282961). As to conditions: HepG2 Sp1 cis-reporter transcription, actives raise or lower the signal. A digest of the protocol:
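Endpoint reflects endogenous Sp1 transcriptional activity, not an exogenous fusion protein: HepG2 cells with transfected cis-regulated reporters, 24 h dosing, RT-PCR/capillary electrophoresis mRNA read-out, DMSO-normalised bidirectional fit.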

Test [20] in a line: ATG_RORE_CIS: Attagene CIS-FACTORIAL HepG2 Assay for human RAR-related Orphan Receptor Element (RORE) (AID 2282959). As to conditions: HepG2 Attagene cis-factorial RORE reporter, mRNA; actives raise or lower the signal. The procedure, abridged: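 Transiently transfected HepG2 reporter cells were treated 24 h. Reporter transcripts were detected by RT-PCR and capillary electrophoresis, with bidirectional fitting against DMSO.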

SMILES strings stand for the structures. Activity calls are given as the source filed them. How the source made its calls: active means hit-call score of the fitted dose curve at least 0.9, where 1 is the maximum; inactive means score below 0.9.

As a reminder, the AC50 is the concentration at which the activity in the assay is half-maximal.

Hepatocyte nuclear factor 6 (Homo sapiens), sequence (Q9UBC0 whole entry, looked up): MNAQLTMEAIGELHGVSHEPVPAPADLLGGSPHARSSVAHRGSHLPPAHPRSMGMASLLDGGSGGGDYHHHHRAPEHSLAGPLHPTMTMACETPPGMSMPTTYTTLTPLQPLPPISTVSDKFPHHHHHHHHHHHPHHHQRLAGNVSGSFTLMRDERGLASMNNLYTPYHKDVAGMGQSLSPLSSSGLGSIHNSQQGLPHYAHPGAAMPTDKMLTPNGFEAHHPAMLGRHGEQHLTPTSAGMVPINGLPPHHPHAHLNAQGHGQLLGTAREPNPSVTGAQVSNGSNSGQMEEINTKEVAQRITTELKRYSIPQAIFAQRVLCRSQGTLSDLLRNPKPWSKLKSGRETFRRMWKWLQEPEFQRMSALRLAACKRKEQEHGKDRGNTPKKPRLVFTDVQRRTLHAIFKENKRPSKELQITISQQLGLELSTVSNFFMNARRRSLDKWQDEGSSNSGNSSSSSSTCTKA
Bile acid receptor (Homo sapiens), sequence (Q96RI1 whole entry, looked up): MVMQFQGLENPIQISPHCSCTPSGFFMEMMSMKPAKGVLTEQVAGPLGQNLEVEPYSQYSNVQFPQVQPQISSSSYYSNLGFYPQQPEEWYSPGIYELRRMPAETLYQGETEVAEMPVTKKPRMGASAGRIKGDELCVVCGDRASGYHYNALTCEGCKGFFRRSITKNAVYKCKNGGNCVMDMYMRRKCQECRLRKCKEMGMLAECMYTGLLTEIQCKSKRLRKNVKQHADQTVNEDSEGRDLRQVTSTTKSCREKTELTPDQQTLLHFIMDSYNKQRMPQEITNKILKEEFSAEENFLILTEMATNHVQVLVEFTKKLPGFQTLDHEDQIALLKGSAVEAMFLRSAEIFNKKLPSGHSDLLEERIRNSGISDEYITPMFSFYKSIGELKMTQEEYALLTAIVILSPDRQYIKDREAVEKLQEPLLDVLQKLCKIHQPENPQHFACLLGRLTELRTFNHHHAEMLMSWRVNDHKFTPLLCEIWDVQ
Paired box protein Pax-6 (Homo sapiens), sequence (P26367 whole entry, looked up): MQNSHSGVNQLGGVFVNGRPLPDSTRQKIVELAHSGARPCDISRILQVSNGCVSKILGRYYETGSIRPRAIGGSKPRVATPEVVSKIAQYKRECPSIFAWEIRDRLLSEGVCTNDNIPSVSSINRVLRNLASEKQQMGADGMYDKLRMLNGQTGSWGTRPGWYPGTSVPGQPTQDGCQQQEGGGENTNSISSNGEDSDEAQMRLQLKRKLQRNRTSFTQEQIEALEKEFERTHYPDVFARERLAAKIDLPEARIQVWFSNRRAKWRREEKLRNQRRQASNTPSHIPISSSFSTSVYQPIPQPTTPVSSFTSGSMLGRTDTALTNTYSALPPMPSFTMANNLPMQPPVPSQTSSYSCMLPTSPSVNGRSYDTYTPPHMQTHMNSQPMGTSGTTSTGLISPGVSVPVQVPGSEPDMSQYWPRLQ
Signal transducer and activator of transcription 3 (Homo sapiens), sequence (P40763 whole entry, looked up, the tested form may be a part): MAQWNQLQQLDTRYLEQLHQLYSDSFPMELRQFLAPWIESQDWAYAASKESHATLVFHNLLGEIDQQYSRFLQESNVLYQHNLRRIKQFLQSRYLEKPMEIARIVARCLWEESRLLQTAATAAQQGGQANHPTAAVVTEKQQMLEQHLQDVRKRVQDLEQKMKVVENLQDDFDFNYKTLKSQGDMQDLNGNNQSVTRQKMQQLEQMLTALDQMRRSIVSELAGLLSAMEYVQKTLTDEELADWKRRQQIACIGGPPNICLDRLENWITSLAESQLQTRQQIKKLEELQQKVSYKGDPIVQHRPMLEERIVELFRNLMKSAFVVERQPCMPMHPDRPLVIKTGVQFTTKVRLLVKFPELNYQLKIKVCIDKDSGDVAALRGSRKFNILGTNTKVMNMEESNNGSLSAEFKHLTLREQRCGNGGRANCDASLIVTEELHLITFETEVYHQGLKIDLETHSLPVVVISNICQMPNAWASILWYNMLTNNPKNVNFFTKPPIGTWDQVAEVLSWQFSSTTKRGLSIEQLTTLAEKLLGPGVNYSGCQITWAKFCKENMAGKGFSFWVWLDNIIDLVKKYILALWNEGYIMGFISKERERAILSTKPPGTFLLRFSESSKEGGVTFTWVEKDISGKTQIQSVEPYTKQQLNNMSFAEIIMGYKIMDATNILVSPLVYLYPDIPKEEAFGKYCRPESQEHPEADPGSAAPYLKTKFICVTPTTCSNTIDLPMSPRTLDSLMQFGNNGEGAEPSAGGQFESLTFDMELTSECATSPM
Transcription factor Sp1 (Homo sapiens), sequence (P08047 whole entry, looked up, the tested form may be a part): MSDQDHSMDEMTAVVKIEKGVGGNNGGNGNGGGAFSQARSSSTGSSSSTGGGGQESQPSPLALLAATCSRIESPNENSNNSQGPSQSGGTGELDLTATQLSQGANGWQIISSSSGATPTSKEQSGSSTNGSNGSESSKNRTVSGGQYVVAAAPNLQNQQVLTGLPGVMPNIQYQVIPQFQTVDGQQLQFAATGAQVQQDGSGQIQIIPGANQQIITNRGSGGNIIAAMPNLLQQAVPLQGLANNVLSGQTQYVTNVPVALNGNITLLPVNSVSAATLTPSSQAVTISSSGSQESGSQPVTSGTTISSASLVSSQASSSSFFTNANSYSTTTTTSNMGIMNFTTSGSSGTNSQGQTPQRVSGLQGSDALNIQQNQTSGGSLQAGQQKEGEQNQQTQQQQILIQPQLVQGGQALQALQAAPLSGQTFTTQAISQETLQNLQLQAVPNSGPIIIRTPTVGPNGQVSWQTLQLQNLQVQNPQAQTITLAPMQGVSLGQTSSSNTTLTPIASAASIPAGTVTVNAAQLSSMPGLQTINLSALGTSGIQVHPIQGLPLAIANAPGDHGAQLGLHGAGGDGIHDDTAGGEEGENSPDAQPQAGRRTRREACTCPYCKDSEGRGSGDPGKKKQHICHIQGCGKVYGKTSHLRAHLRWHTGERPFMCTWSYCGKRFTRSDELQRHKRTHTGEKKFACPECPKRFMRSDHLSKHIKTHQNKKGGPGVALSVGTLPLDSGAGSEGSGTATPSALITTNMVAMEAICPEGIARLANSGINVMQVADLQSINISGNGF
Hypoxia-inducible factor 1-alpha (Homo sapiens), sequence (Q16665 whole entry, looked up): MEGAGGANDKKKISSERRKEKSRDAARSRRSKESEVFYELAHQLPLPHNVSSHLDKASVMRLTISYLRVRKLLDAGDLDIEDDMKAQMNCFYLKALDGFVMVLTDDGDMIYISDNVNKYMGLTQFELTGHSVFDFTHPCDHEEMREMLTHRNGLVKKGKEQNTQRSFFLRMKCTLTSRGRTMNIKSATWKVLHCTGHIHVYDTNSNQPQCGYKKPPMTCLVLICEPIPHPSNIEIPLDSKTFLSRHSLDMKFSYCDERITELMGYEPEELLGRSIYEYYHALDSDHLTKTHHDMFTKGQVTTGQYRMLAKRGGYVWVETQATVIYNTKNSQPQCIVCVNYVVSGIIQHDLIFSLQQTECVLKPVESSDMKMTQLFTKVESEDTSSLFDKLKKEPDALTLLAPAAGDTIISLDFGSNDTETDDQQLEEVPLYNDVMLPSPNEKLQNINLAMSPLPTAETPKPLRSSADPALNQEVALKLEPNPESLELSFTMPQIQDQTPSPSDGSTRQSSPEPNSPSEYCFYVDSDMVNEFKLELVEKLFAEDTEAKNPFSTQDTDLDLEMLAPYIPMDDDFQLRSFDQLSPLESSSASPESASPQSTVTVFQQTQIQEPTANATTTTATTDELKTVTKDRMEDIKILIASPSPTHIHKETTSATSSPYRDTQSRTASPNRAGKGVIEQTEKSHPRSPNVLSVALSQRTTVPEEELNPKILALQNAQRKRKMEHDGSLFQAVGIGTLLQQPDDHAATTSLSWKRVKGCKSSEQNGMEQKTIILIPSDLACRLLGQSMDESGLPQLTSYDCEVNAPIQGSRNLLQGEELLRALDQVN
Heat shock factor protein 1 (Homo sapiens), sequence (Q00613 whole entry, looked up): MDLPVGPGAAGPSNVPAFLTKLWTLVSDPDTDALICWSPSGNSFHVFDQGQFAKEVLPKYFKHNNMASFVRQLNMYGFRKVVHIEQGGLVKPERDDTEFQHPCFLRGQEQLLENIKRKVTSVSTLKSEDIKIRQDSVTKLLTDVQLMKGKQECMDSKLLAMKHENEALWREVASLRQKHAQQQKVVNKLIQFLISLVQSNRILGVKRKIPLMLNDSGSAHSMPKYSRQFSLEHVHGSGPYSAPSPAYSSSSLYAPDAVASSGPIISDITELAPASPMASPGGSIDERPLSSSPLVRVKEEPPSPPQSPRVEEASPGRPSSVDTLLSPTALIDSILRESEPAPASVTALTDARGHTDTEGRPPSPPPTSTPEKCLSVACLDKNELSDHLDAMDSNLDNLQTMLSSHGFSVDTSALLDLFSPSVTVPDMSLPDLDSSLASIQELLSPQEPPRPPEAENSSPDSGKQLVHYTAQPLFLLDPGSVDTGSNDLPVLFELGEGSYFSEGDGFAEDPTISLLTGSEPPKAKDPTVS

With `Cc1ccc(S(=O)(=O)Oc2ccc(N=Nc3ccc(-c4ccc(N=Nc5c(O)ccc6cc(S(=O)(=O)O)cc(S(=O)(=O)O)c56)c(C)c4)cc3C)cc2)cc1`, the result in test [1], in test [2], in test [3], in [4], in [5] and in test [6] was inactive. Besides, the outcome in test [7], in test [8], in [9], in test [10], in test [12] and in [13] was inactive. The result in test [14], in test [15], in test [16] and in test [17] was inactive. Further, the AC50 in test [11] was 4.91 µM (active).

`C[C@H]1O[C@@H](O[C@H]2[C@@H](O)C[C@H](O[C@H]3[C@@H](O)C[C@H](O[C@H]4CC[C@@]5(C)[C@H](CC[C@@H]6[C@@H]5C[C@@H](O)[C@]5(C)[C@@H](C7=CC(=O)OC7)CC[C@]65O)C4)O[C@@H]3C)O[C@@H]2C)C[C@H](O)[C@@H]1O`: the AC50 in [1] was 0.253 µM (active); in test [2] it was 3.3 µM (active); in test [3], 0.179 µM (active); in test [18] it was 0.194 µM (active); in test [8] it was 0.182 µM (active); in [10] it was 0.0811 µM (active). Further, the AC50 in test [11] was 0.271 µM (active); in [19], 0.042 µM (active); in [14] it was 0.0822 µM (active); in test [15], 3.54 µM (active); in test [17], 1.03 µM (active). For the same compound, the call in test [4], in [5], in [7], in test [12] and in test [16] was inactive.

Consider `C=C1CC[C@H](O)C/C1=C/C=C1\CCC[C@]2(C)[C@@H]([C@H](C)/C=C/[C@H](C)C(C)C)CC[C@@H]12`, for which the call in test [1], in test [2], in test [3], in test [4], in test [5] and in [7] was inactive. For the same compound, the call in test [8], in [9], in test [10], in [12], in [13] and in test [14] was inactive. The outcome in test [15], in [16] and in test [17] was inactive. For the same compound, the AC50 in test [11] was 3.32 µM (active).

Regarding `CCCCN(CCCC)C(=O)N(CCCC)CCCC`, the AC50 in test [1] is 24.5 µM (active); in test [2], 48.3 µM (active); in test [6], 54.8 µM (active); in [7], 53.7 µM (active); in test [8], 8.86 µM (active); in test [10], 37.2 µM (active). Also, the AC50 in [11] was 0.753 µM (active); in test [12], 61 µM (active); in test [13], 52.2 µM (active); in test [19] it was 46.8 µM (active); in [14] it was 54.6 µM (active); in test [16], 25.5 µM (active). In test [17], the AC50 was 60.6 µM (active). Besides, the outcome in [3], in test [4], in test [5], in [20] and in [15] was inactive.
